{
  "source": "PubChem BioAssay (NCATS)",
  "note": "Results filed as inconclusive are left out. Values without a mark were called inactive. Activity calls are given as the source filed them. Calls come from the whole dose curve; as a rule, active = well fitted inhibition curve with a large enough effect; inconclusive = small, poorly fitted or top-dose-only effect; inactive = flat fitted curve, though single readings scatter. % is set by controls: 0 for no effect and ±100 for the full control effect.",
  "data": [
    {"molecular_target": "Phospholipid hydroperoxide glutathione peroxidase GPX4 (Homo sapiens) (UniProt P36969)", "sequence (P36969 whole entry, looked up)": "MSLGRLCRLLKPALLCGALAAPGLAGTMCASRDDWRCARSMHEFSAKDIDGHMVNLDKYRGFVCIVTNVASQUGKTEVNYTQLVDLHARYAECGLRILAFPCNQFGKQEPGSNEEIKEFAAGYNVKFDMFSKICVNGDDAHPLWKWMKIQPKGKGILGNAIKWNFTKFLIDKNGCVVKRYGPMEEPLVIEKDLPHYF", "assay": "Primary qHTS Assay for Inhibitors of Recombinant Selenoprotein Glutathione Peroxidase 4 (GPX4) (AID 1845192); note: nearly all actives have a fitted effect of over 65% in size", "details": "recombinant GPX4, GR-coupled NADPH fluorescence, 15 min; series mostly up to 50 µM; activity change, negative = inhibition: at the top concentration", "text": "Assay Provider: Elias S.J. Arner MD PhD.\nDepartment of Medical Biochemistry and Biophysics\nKarolinska Institutet, Solna, Stockholm, Sweden\nSelenoprotein glutathione peroxidases (GPX), like the ubiquitously expressed GPX1 and the ferroptosis modulator GPX4, enact their antioxidant activities by reducing hydroperoxides using glutathione. […] GPX1 and GPX4 inhibitors have thus shown promise as anti-cancer agents. Existing inhibitors are often promiscuous, or modulate GPX activity only indirectly, so novel direct inhibitors identified through screening against GPX1 and GPX4 could be valuable. Here, we developed optimized glutathione reductase (GR)-coupled GPX assays for the biochemical high-throughput screen (HTS) of almost 12,000 compounds with known mechanisms of action. Initial hits were triaged using a GR counter-screen, assessed for isoform specificity using a separate GPX2 assay, and were assessed for general selenocysteine-targeting activity using a thioredoxin reductase (TXNRD1) assay. With this suite of assays, we identified novel GPX1/GPX2- and GPX4-specific inhibitors and can here present a validated pipeline for future discovery research for selenoprotein-targeting agents.\nSEQUENCE No. (e.g., 1, 2, 3, etc.); […] (e.g., Cells, Incubation, Reagent, etc.); VALUE; DESCRIPTION.\n1; Reagent 1; 3 uL; 333.33 nM GPx4 enzyme or no enzyme control in 1536-well, black, solid Greiner assay plate.\n2; Compound; 25 nL; Kalypsis pin tool (Wako USA) equipped with a 1536-well pin head.\n3; Incubation; 30 min; room temperature.\n4; Reagent 2; 1 uL; 500 nM GR, 5 mM GSH, 2.5 mM NADPH solution\n5; Reagent 3; 1 uL; 2.5 mM CHP in 50% EtOH.\n6; Detection; Fluorescence; ViewLux microplate reader, excitation 340 nm and emission 450 nm.\n7; Incubation; 15 min; room temperature.\n8; Detection; Fluorescence; ViewLux microplate reader, excitation 340 nm and emission 450 nm.\nNOTES (numbers refer to Sequence numbers above)\n1. 3 µL of 333.33 nM GPX4 and 0.016% BSA in assay buffer (50 mM Tris-HCl, 2 mM EDTA (pH 7.5), 150 mM NaCl) was added to columns 3-48 of 1536-well plates using a BioRAPTR Flying Reagent Dispenser (Let's Go Robotics (LGR), Carlsbad, CA). A no-enzyme control (0.01% BSA in TES assay buffer) was added to columns 1-2.\n2. 25 nL, library and DMSO controls were added to each well with a pin tool (Kalypsys).\n3. The assay plates were incubated for 30 minutes at room temperature.\n4. 1 µL of master mix (500 nM glutathione reductase (GR), 5 mM reduced glutathione (GSH), 2.5 mM NADPH in assay buffer) was added.\n5. 1 µL of cumene hydroperoxide (CHP) ([2.5 mM] in 50% EtOH) was then added within 5 minutes to initiate the reaction. Final concentrations were: 200 nM GPX4, 1 mM GSH, 0.5 mM CHP, 0.5 mM NADPH, 100 nM GR, 0.01% BSA.\n6. Initial fluorescence readout (t=0) at 340/450 nm was measured using a ViewLux multimodal detector (PerkinElmer, Waltham, MA).\n8. Endpoint fluorescence readout (t=15) at 340/450 nm was measured 15 min after room temperature incubation.", "units": {"activity change, negative = inhibition": "%"}, "values": [
      {"smiles": "NC(N)=N/N=C/c1c(Cl)cccc1Cl", "outcome": "inactive"},
      {"smiles": "C#CCN(C)CCCOc1ccc(Cl)cc1Cl", "activity change, negative = inhibition": -6.66},
      {"smiles": "NC(=Nc1ccccc1)Nc1ccccc1", "activity change, negative = inhibition": -8.64},
      {"smiles": "CCN(CC)CC(=O)Nc1c(C)cccc1C", "outcome": "inactive"},
      {"smiles": "COCCCC/C(=N\\OCCN)c1ccc(C(F)(F)F)cc1", "outcome": "inactive"},
      {"smiles": "COc1ccc(CCN(C)CCCC(C#N)(c2cc(OC)c(OC)c(OC)c2)C(C)C)cc1OC", "note": "(stereo not given)", "outcome": "inactive"},
      {"smiles": "COc1cc2c(cc1OC)-c1cc(=Nc3c(C)cc(C)cc3C)n(C)c(=O)n1CC2", "activity change, negative = inhibition": -4.22},
      {"smiles": "CCCNC(C)C(=O)Nc1ccccc1C", "note": "(stereo not given)", "outcome": "inactive"},
      {"smiles": "CCN(Cc1ccncc1)C(=O)C(CO)c1ccccc1", "note": "(stereo not given)", "outcome": "inactive"},
      {"smiles": "O=C1NCN(c2ccccc2)C12CCN(CCCC(c1ccc(F)cc1)c1ccc(F)cc1)CC2", "activity change, negative = inhibition": -1.03},
      {"smiles": "CN(C)CCN(Cc1cccs1)c1ccccn1", "outcome": "inactive"},
      {"smiles": "COCCOC(=O)C1=C(C)NC(C)=C(C(=O)OC(C)C)C1c1cccc([N+](=O)[O-])c1", "note": "(stereo not given)", "outcome": "inactive"},
      {"smiles": "NC/C=C/C(=O)O", "activity change, negative = inhibition": 0.029},
      {"smiles": "CCN(CC)CCNC(=O)c1ccc(NC(C)=O)cc1", "outcome": "inactive"},
      {"smiles": "CCCN(CCC)CCc1cccc2c1CC(=O)N2", "outcome": "inactive"},
      {"smiles": "CCO/C([O-])=N/c1c[n+](N2CCOCC2)no1", "outcome": "inactive"},
      {"smiles": "CC(=O)[C@@]1(O)CC[C@H]2[C@@H]3CCC4=CC(=O)CC[C@]4(C)[C@H]3CC[C@@]21C", "activity change, negative = inhibition": -5.73},
      {"smiles": "CN(C)CC/C=C1\\c2ccccc2COc2ccccc21", "outcome": "inactive"},
      {"smiles": "CC(=O)Nc1nnc(S(N)(=O)=O)s1", "outcome": "inactive"},
      {"smiles": "c1cnc(N2CCN(Cc3ccc4c(c3)OCO4)CC2)nc1", "activity change, negative = inhibition": -3.9},
      {"smiles": "CC(C(=O)O)c1ccc(CC2CCCC2=O)cc1", "note": "(stereo not given)", "outcome": "inactive"},
      {"smiles": "NC(=O)c1cn(Cc2c(F)cccc2F)nn1", "outcome": "inactive"},
      {"smiles": "CCn1cc(C(=O)O)c(=O)c2cc3c(cc21)OCO3", "outcome": "inactive"},
      {"smiles": "CC(=O)Oc1cc(C(C)C)c(OCCN(C)C)cc1C", "outcome": "inactive"},
      {"smiles": "OC(CCN1CCCCC1)(c1ccccc1)C1CCCCC1", "note": "(stereo not given)", "outcome": "inactive"},
      {"smiles": "CN(C)C/C=C(/c1ccc(Br)cc1)c1cccnc1", "outcome": "inactive"},
      {"smiles": "C[n+]1cc2c3c(ccc2c2ccc4cc5c(cc4c21)OCO5)OCO3", "outcome": "inactive"},
      {"smiles": "Cc1nc2ccccn2c(=O)c1CCN1CCC(C(=O)c2ccc(F)cc2)CC1", "outcome": "inactive"},
      {"smiles": "O=C1CC2(CCCC2)CC(=O)N1CCCCN1CCN(c2ncccn2)CC1", "outcome": "inactive"},
      {"smiles": "CC(C)(C)c1ccc(C(=O)CCCN2CCC(OC(c3ccccc3)c3ccccc3)CC2)cc1", "outcome": "inactive"},
      {"smiles": "OCCN1CCN(CC/C=C2/c3ccccc3Sc3ccc(C(F)(F)F)cc32)CC1", "outcome": "inactive"},
      {"smiles": "CN(C)C(=O)Oc1ccc[n+](C)c1", "outcome": "inactive"},
      {"smiles": "C[C@]12CCC(=O)C=C1CC[C@@H]1[C@@H]2CC[C@@]2(C)[C@H]1CC[C@]2(O)C(=O)CO", "outcome": "inactive"},
      {"smiles": "c1ccc2c(c1)CCCC2C1=NCCN1", "note": "(stereo not given)", "outcome": "inactive"},
      {"smiles": "CCCCNc1c(C(=O)OCC)c(C)nc2c1cnn2CC", "activity change, negative = inhibition": -8.62},
      {"smiles": "CCOC(=O)c1cnc2c(cnn2CC)c1NN=C(C)C", "activity change, negative = inhibition": 3.27},
      {"smiles": "Cc1nc2c([nH]1)c(=O)n(C)c(=O)n2Cc1ccco1", "outcome": "inactive"},
      {"smiles": "O=C(O)CCCCCCCC(=O)O", "outcome": "inactive"},
      {"smiles": "O=C(CCCN1CCC(O)(c2cccc(C(F)(F)F)c2)CC1)c1ccc(F)cc1", "outcome": "inactive"},
      {"smiles": "O=C(CCNNC(=O)c1ccncc1)NCc1ccccc1", "outcome": "inactive"}
    ]}
  ]
}
